# Screening data from PubChem BioAssay.
# esBAF inh = blocks esBAF chromatin remodeling in mouse ES cells | reporter increase, % at 12.5 µM | actives 2% (n = 350,000) | Bmi1-luciferase knock-in reporter, 24 h; 100% = twice the neutral-well signal; in the data active means activation above about 40%; inconclusive means no clear call, values can overlap the other calls;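 further: 0% = median of the plate's neutral control wells and 100% = double that signal; a rise in the Bmi1 reporter signal indicates esBAF inhibition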
# FXN GAA850 act = activators of GAA850 frataxin (FXN) promoter. HEK293 lucGAA850 FXN promoter luciferase reporter, 24 h; percent of 10 µM SAHA response. activation, % at 6 µM. actives 0.56% (n = 360,000). AID 540364;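 active means activation above the average of all compounds screened plus 3 SD, cutoff fixed separately per campaign, cut at about 7.5% in these data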;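 further: 0% = DMSO wells and 100% = 10 µM SAHA wells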
# Wnt act = activates Wnt/beta-catenin signaling in a reporter cell assay; activator, plate reader; activation, % at 9.35 µM; actives 1.2% (n = 300,000); AID 743398; in the data active means activation above about 30%, passing the limit was not always enough; inconclusive means no clear call, values can overlap the other calls;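 further: 0% = neutral control wells and 100% = positive control wells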
# AHR act = activates the human aryl hydrocarbon receptor | actives 2.5% (n = 320,000) | activation, % at 5 µM | AHR-responsive luciferase reporter cells, luminescence | AID 2796 | P35869; in the data active means activation above about 47%;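 further: 0% = vehicle wells and 100% = reference agonist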
# MITF act = MITF TRPM1 promoter activation in melanoma cells | activation, % at 12.5 µM | actives 0.75% (n = 300,000) | AID 588334 | SK-MEL-5 TRPM1-promoter luciferase, 24 h; % of positive control, neutral wells = 0;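 active means mean activation of at least 80% with every replicate also reaching 80%; inconclusive means mean reaches 80% but some replicate falls short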;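 further: 0% = neutral control wells and 100% = parthenolide positive control wells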
# AHR act confirm = confirmation of human aryl hydrocarbon receptor activators. actives 87% (n = 2,300). activation, % at 9 µM. human cells, AHR-responsive luciferase reporter, luminescence. shares compounds with AHR act; in the data active means activation above about 49%;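 further: HepG2 hepatoma cells carrying a DRE-driven firefly luciferase reporter; 0% = vehicle wells and 100% = reference agonist wells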
# PXR act counter = PXR activation, counter-screen for AHR activators; AID 434939; activation, % at 11.6 µM; cell-based PXR reporter, luciferase luminescence; actives 88% (n = 2,300); shares compounds with AHR act; in the data active means activation above about 11%;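 further: human hepatoma DPX-2 cells expressing full-length human PXR; 0% = DMSO and 100% = reference agonist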
# Target sequence (O75469 whole entry, looked up): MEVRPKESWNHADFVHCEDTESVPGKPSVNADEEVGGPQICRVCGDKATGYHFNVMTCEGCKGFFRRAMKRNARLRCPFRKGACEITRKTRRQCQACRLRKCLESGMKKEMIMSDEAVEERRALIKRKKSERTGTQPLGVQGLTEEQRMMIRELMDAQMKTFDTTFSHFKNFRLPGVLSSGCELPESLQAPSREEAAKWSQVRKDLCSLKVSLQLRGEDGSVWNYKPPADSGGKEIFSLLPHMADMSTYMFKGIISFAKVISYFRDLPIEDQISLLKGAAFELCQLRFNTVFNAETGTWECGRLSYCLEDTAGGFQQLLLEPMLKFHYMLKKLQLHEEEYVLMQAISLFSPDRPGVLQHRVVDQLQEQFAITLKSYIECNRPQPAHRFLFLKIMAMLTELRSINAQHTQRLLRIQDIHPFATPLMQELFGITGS
# Active calls of the source: *; ? = inconclusive; · = not tested or not shown. Most compounds without a hit are left out; they make up all but 4.2% or so of the library.
SMILES,esBAF inh,FXN GAA850 act,Wnt act,AHR act,MITF act,AHR act confirm,PXR act counter
O=C(C[C@H]1CC[C@@H](NC(=O)Nc2ccccc2F)[C@@H](CO)O1)NCc1ccc(Cl)cc1,1,·,·,·,·,·,·
CC12CCC(=O)N1C(C(=O)Nc1nc3ccc(S(C)(=O)=O)cc3s1)CS2 (stereo unspecified),2,2,-1,2,-2,·,·
CCCNC(=O)N1C[C@@H](C)[C@H](OC)CN(C)C(=O)c2cc(NC(=O)CCC)ccc2OC[C@H]1C,3,·,·,·,·,·,·
Cc1cc(CC(C)C)n(-c2nc3ccccc3c(=O)n2OCc2ccccc2)n1,16,-3,·,87*,-6,99*,74*
C[C@H]1CN([C@@H](C)CO)C(=O)Cc2cc(NC(=O)Nc3ccccc3)ccc2O[C@@H]1CN(C)C(=O)Nc1cccc2ccccc12,4,·,·,·,·,·,·
O=C(CCN1CCCCC1)NCC[C@@H]1CC[C@H](NS(=O)(=O)c2cccc(F)c2)[C@H](CO)O1,2,·,·,·,·,·,·
COc1ccc(S(=O)(=O)Nc2ccccc2SC)cc1C,-3,1,-2,0,-14,·,·
COc1cccc(C(=O)Nc2cccc(NC(=O)c3ccccc3Cl)c2)c1,17,1,-3,1,·,·,·
CN1CCN(C(c2ccc(Cl)cc2)c2cc(Cl)c3cccnc3c2O)CC1 (stereo unspecified),-23,0,9,10,-42,·,·
C[C@@H]1CN([C@H](C)CO)C(=O)Cc2cc(NC(=O)CCN3CCOCC3)ccc2O[C@@H]1CN(C)Cc1ccccc1,-3,·,·,·,·,·,·
COc1ccc2c(c1)c(/C=N/Nc1nc3ccccc3[nH]1)c(C)n2C,·,-2,57*,98*,·,63*,40*
COCC(=O)Nc1ccc2c(c1)[C@H]1C[C@@H](CC(=O)N3CCc4ccccc4C3)O[C@H](CO)[C@H]1O2,-1,·,·,·,·,·,·
CO[C@H]1CN(C)C(=O)c2cc(NC(C)=O)ccc2OC[C@H](C)N(Cc2ccc(F)cc2)C[C@H]1C,-1,·,·,·,·,·,·
CCOc1ccc(NC(=O)c2oc3ccccc3c2NC(=O)CC)cc1,·,·,·,95*,·,58*,29*
CC(CCc1ccccc1)NCC(O)c1ccc(O)c(C(N)=O)c1 (stereo unspecified),1,-2,0,2,-3,·,·
FC(F)(F)c1cc(-c2ccccc2)nc(NCc2cccnc2)n1,-13,1,·,90*,-6,28,43*
CC=Cc1ccc2n(c1=O)C[C@H]1[C@H](CO)[C@@H](C(=O)NCCc3ccncc3)[C@@H]2N1CCC(F)(F)F (mixture of isomers),2,·,·,·,·,·,·
Cn1/c(=N/NC(=O)c2cccc(OC(F)F)c2)sc2ccccc21,·,3,-2,118*,-13,110*,119*
Cc1nc(NCCCn2ccnc2)c2oc3ccccc3c2n1,3,-1,0,79*,0,110*,23*
Brc1cccc(-c2n[nH]c(-c3ccccc3)n2)c1,·,3,·,117*,61,128*,15*
CNc1nc(C)c(C(=O)c2ccc(Cl)cc2)s1,·,4,·,2,2,·,·
C[C@@H]1CN([C@@H](C)CO)C(=O)c2cccc(NS(C)(=O)=O)c2O[C@H]1CN(C)C(=O)NC1CCCCC1,1,·,·,·,·,·,·
C[C@@H]1CN([C@@H](C)CO)C(=O)c2cc(NS(=O)(=O)c3ccc(F)cc3)ccc2O[C@H]1CN(C)Cc1ccc2c(c1)OCO2,2,·,·,·,·,·,·
CC1=NN(C(N)=S)C(=O)C1N=Nc1cccc(Cl)c1 (stereo unspecified),?,4,7,85*,22,148*,27*
COc1cccc(CN(C)CC(=O)Nc2sc3c(c2C#N)CCC3)c1OC,·,-1,-1,-7,-5,·,·
SMILES,esBAF inh,FXN GAA850 act,Wnt act,AHR act,MITF act,AHR act confirm,PXR act counter
Cc1nc(-c2ccc3c(c2)OCCO3)cs1,·,6,-4,-2,39,·,·
Cc1cc(C)nc(Nc2ncc(O)n2-c2ccccc2)n1,·,1,1,90*,-3,61*,·
CC(=O)c1noc(C)c1C(=O)Nc1nccs1,·,0,·,103*,4,81*,·
c1ccc(-c2csc(Nc3ccccn3)n2)cc1,-5,5,19,139*,·,131*,16*
CC(C)(C)C(=O)CSc1nc2ncc(Br)cc2[nH]1,9,-1,-4,84*,-13,57*,125*
Cc1ccc(NC(=S)N2CCN(CCN3C(=O)c4cccc5cccc(c45)C3=O)CC2)cc1,-13,0,8,107*,·,110*,57*
Cc1cc2nc(C)n3c4ccccc4nc3n2n1,12,-1,·,85*,-23,127*,13*
C[C@@H]1CN([C@@H](C)CO)C(=O)c2cc(NC(=O)Nc3ccc(F)cc3)ccc2O[C@@H]1CN(C)Cc1ccc(Cl)c(Cl)c1,4,·,·,·,·,·,·
CCn1ncc(Br)c1C(=O)Nc1ccc(Cl)cn1,6,0,-3,105*,4,115*,45*
O=C(NCC[C@H]1CC[C@@H](NC(=O)c2cnccn2)[C@H](CO)O1)Nc1ccc(F)cc1,0,·,·,·,·,·,·
CC=Cc1ccc2n(c1=O)C[C@H]1[C@H](CO)[C@@H](C(=O)NCc3ccncc3)N(Cc3ccncc3)[C@@H]21 (mixture of isomers),-3,·,·,·,·,·,·
Cc1[nH]c2ccccc2c1C(=O)CNc1nccs1,-3,1,-1,83*,0,34,26*
C=CCn1c(NC(=O)c2ccc(C)cc2)nc2ccccc21,37,4,9,99*,·,93*,29*
CC(C)NC(=O)Nc1ccc2c(c1)C(=O)N(C)[C@@H]1CC[C@H](CC(=O)NCc3ccc(F)cc3)O[C@H]1CO2,-4,·,·,·,·,·,·
COc1ccc(/C=N\NC(=O)c2ccccc2OC)cc1COc1ccccc1C,2,2,1,96*,14,109*,35*
Cc1nc(N2N=C3/C(=C/c4ccc(F)cc4)CCCC3C2c2ccc(F)cc2)sc1C(=O)N(C)C (stereo unspecified),-12,-3,-1,92*,-11,93*,115*
COc1cc(OC)cc(C(=O)/C=C2\Sc3ccccc3N2C)c1,31,3,2,-3,26,·,·
O=C(COC(=O)c1ccc(Br)cc1)NCC1CCCO1 (stereo unspecified),-8,0,-1,0,16,·,·
COc1cccc(/C=N/Nc2nc(-c3cccnc3)nc3ccccc23)c1,·,-1,7,93*,·,54*,18*
CN(C)S(=O)(=O)c1ccc(NC(=O)c2ccc(Br)o2)cc1,8,0,·,0,19,·,·
CCc1ccc(S(=O)(=O)Nc2ccc(-c3nc4cccnc4s3)cc2)s1,39,1,-1,88*,17,82*,20*
N/C(=N\OC(=O)c1ccc(Cl)cc1)c1ccccn1,-70,-4,·,-15,9,·,·
O=C1NC(Cc2ccccc2)C(=O)Nc2ccc(Br)cc21 (stereo unspecified),-5,0,-1,-2,-10,·,·
